The whole screen tested about 220,000 compounds, of which about 16,000 (7.3%) were called active. Another 25% or so got no clear call; they are omitted. The list comes from a sample in which actives are over-represented; it also holds similar structures and randomly drawn compounds. A number with no mark means an inactive call. Calls follow the shape of the dose curve; as a rule, active = well fitted inhibition curve with a large enough effect (not every such curve was filed as active); inconclusive = small, poorly fitted or top-dose-only effect, or another doubt; inactive = no such curve, though single readings can be large or run the other way.
Potency is read from the fitted curve at half-maximal effect.

The assay deals with Aldehyde dehydrogenase 1A1 (Homo sapiens) (UniProt P00352). The assay is described as follows: qHTS Assay for Inhibitors of Aldehyde Dehydrogenase 1 (ALDH1A1).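 As to activity, negative = inhibition: plate controls were no enzyme wells and a reference inhibitor.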 The settings on record: Purified ALDH1A1, NADH fluorescence, propionaldehyde substrate; series mostly up to 75.3 µM; activity, negative = inhibition: at the top concentration.
Aldehyde dehydrogenase 1A1 (Homo sapiens), sequence (P00352 whole entry, looked up): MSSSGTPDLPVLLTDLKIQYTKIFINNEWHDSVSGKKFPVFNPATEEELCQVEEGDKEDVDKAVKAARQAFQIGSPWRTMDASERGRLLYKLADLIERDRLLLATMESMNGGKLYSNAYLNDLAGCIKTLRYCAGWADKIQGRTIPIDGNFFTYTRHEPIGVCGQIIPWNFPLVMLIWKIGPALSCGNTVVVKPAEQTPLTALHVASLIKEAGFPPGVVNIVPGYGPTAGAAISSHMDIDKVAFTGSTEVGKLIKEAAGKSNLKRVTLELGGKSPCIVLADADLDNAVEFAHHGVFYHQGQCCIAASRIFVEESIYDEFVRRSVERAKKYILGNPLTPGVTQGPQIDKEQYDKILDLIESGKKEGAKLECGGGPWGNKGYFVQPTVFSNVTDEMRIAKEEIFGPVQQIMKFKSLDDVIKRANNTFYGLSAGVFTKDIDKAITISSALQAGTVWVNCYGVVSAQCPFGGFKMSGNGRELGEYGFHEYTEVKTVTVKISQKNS
Regarding `Cc1cc(O)c(NC(=O)c2ccc(C)c([N+](=O)[O-])c2)cc1C`, the “activity, negative = inhibition” value is 13.5%.
Turning to `CCOc1ccc(NC(=O)CC2C(=O)N(c3ccccc3)C(=O)N2CCOC)cc1` (centres undefined), the Potency was 15.8 µM (active).
Regarding `CCCCNC(=O)CSc1nc2ccc(NC(=O)CSc3nnc(N)s3)cc2s1`, the Potency is 20 µM (active).
In the case of `N#Cc1cccc(CS(=O)(=O)c2nnnn2-c2cc(C(F)(F)F)cc(C(F)(F)F)c2)c1`, the “activity, negative = inhibition” value was 3.86%.
On the same count and under the same terms, under `CC(C)(C)NC(=O)NC(=O)COC(=O)C1(C)CC1(Cl)Cl` (centres undefined) stands 10.1%.
For the molecule `CC1=C(C(=O)OC2CCCCC2)C(c2cccnc2)n2ncnc2N1` (centres undefined), the Potency is 20 µM (active).
Turning to `COc1ccc(C(=O)N2CCC(C(=O)Nc3ccc(C)cc3)CC2)cc1`, the “activity, negative = inhibition” value was -1.59%.
Same read-out and setting: under `Cn1cc([N+](=O)[O-])c(C(=O)Nc2cnn(Cc3ccc(F)cc3)c2)n1` stands 3.74%; under `CC(CCc1ccccc1)NC(=O)c1ccc(Br)o1` (centres undefined), -52.6%; under `COC(=O)c1ccc(NC(=S)Nc2cccc(C)n2)cc1`, -15%.
As for `O=C(CN1C(=O)COc2ccccc21)Nc1ccc(F)cc1`, the Potency is 22.4 µM (active).
For `NNC(=O)c1cnn(-c2ccccc2)c1C(F)(F)F`, the Potency was 11.2 µM (active).
Consider `CN(C)S(=O)(=O)Oc1ccccc1C(=O)Nc1ccccc1Cl`, for which the “activity, negative = inhibition” value is 8.77%.
For `C=CCn1cc(C(=O)NCc2ccc(Cl)cc2)c(=O)c2cc(S(=O)(=O)N(CC)CC)ccc21`, the “activity, negative = inhibition” value was -2.01%.
In the case of `CC1=C(C)CC2C(=O)N(c3cccc4ccccc34)C(=O)C2C1` (centres undefined), the Potency is 12.6 µM (active).
With `COc1ccc(C(=O)NC(=S)Nc2ccccc2N2CCN(S(C)(=O)=O)CC2)cc1OC`, the Potency is 0.501 µM (active).
On to `Cc1cccc(-n2c(N)c(C(=O)N3CCN(C)CC3)sc2=S)c1`, for which the Potency was 22.4 µM (active).
With `CC(=O)Nc1ccc(NC(=O)C(C)n2c3ccccc3c3nc(=O)cc(C)n32)cc1` (centres undefined), the “activity, negative = inhibition” value is 2.7%.
The same measure, in the same setting: under `COc1ccc(Nc2cc(C)nc(-n3nc(C)cc3C)n2)cc1` stands 4.12%; under `O=C(NCc1ccccc1Cl)C1CCN(S(=O)(=O)N2CCOCC2)CC1`, -1.99%.
`Cc1csc(SCC(=O)Nc2sccc2C#N)n1`: the “activity, negative = inhibition” value is -1.71%.
On the same count and under the same terms, under `Cc1ccc(S(=O)(=O)NC(=O)N2CCCN(Cc3ccc(F)cc3)CC2)cc1` stands 8.46%.
On the same count and under the same terms, the figure for `CCCCC/C=C\C/C=C\C/C=C\CCCCCCC(N)=O` is 1.39%.
`O=C(CSc1ccc2nnc(-c3ccccc3)n2n1)N1CCCc2ccccc21`: the “activity, negative = inhibition” value is -10.2%.
Same read-out and setting: the figure for `CCCCCCCCCCCCCCCCO` is 13.4%; for `Cc1nnc(SCc2cccc(Cl)c2)n(N)c1=O` it is 4.04%.
As to `O=[N+]([O-])c1cc(S(=O)(=O)CCCN2CCOCC2)ccc1F`, the “activity, negative = inhibition” value was -2.48%.
The same measure, in the same setting: under `CN(C)C(CNC(=O)c1ccc(S(=O)(=O)NCc2ccco2)cc1)c1ccccc1` (centres undefined) stands 11.2%; under `CSCCC(=O)N1CCCC(CNC(=O)c2ccccc2Cl)C1` (centres undefined), 5.62%; under `O=C(Nc1cccnc1)c1ccc2c(c1)OCO2`, 3.17%.
The same measure, in the same setting: under `C/C=C(/C)C(=O)OC1Cc2c(ccc3ccc(=O)oc23)OC1(C)C` (centres undefined) stands 0.157%; under `CCOc1ccc(CN(Cc2ccco2)C(c2cccs2)c2nnnn2C(C)(C)C)cc1` (centres undefined), -9.85%.
The same measure, in the same setting: under `Cc1ccc(CN2CCN(Cc3ccc(OCCO)cc3)CC2CCO)o1` (centres undefined) stands 6.25%.
On to `COC(=O)C1=C(C)N(C)C(=S)NC1c1cc(OC)ccc1OC` (centres undefined), for which the “activity, negative = inhibition” value is 5.5%.
With `O=C(CCSc1ccccc1)N1CCN(c2ccccc2F)CC1`, the “activity, negative = inhibition” value is -54.1%.
Same read-out and setting: under `C=CCOC(=O)c1ccccc1C(=O)OCC=C` stands -5.89%; under `Cc1ccc(OCC(=O)N2CCN(C(=O)c3cccnc3)CC2)cc1`, -3.66%; under `Cc1cc(C)n(-c2ccc3nncn3n2)n1`, 9.72%.
The same measure, in the same setting: under `COc1ccc(NC2=CC(=S)NC(C)(C)C2)cc1` stands 1.47%.
Consider `Cc1ccc(S(=O)(=O)N(CC(=O)N2CCc3ccccc3C2)c2cccc(Cl)c2)cc1`, for which the Potency is 0.562 µM (active).
The same measure, in the same setting: the figure for `NS(=O)(=O)c1ccc(NC(=S)NNC(=O)c2cccs2)cc1` is 12.6 µM (active).
Turning to `Cc1ccc(SC(CC(=O)c2ccc(C(C)(C)C)cc2)C(=O)O)cc1` (centres undefined), the Potency is 0.199 µM (active).
Regarding `CN(C)/N=C/c1cn(-c2ccccc2)nc1-c1cccnc1`, the “activity, negative = inhibition” value is -3.55%.
Consider `S=c1[nH]nc(Nc2ccccc2)s1`, for which the Potency was 6.31 µM (active).
For the molecule `O=C(NCCCNc1ccc([N+](=O)[O-])cc1Cl)c1ccccc1F`, the Potency was 15.8 µM (active).
Consider `Cc1ccc(S(=O)(=O)N(C)C)cc1NC(=O)c1ccccc1Br`, for which the “activity, negative = inhibition” value is -11.2%.
Still for that read-out and setting: under `CCc1ccccc1NC(=S)N(CCN1CCCCCC1)Cc1ccco1` stands -4.85%; under `O=C(CN1CCN(S(=O)(=O)/C=C/c2ccccc2)CC1)Nc1ccc(N2CCOCC2)cc1`, 7.06%.
On to `Cc1ccc(-n2c(C)cc(/C=N/Nc3ccc([N+](=O)[O-])cn3)c2C)c(C)c1`, for which the Potency was 3.55 µM (active).
In the case of `CCOC(=O)NCc1ccc2c(c1)OCO2`, the “activity, negative = inhibition” value was 4.82%.
On the same count and under the same terms, the figure for `COC(=O)C1=C(N)Oc2c(oc(CO)cc2=O)C1c1c(F)cccc1Cl` (centres undefined) is 4.29%; for `COc1ccccc1CNC(=O)COc1ccc(C)nc1[N+](=O)[O-]` it is 8.34%.
Same read-out and setting: the figure for `COC(=O)COc1ccc(S(=O)(=O)N2CCOCC2)cc1` is 10.5%.
Turning to `CCn1c(C(C)C)n[nH]c1=S`, the “activity, negative = inhibition” value is 6.31%.
The same measure, in the same setting: the figure for `COC(=O)C1=C(C)NC(=O)CC1c1ccccc1OC` (centres undefined) is -0.136%; for `Cn1c(=O)n(Cc2ccco2)c(=N)c2c3c(sc21)CCCC3` it is -0.0363%.
As for `CCN1CCN(C(=O)c2ccc(CN(c3ccc(C)c(C)c3)S(C)(=O)=O)cc2)CC1`, the “activity, negative = inhibition” value was -0.172%.
On to `COc1cccc(CNC(=O)CCC2CCCN(C(=O)c3ccoc3C)C2)c1` (centres undefined), for which the Potency was 22.4 µM (active).
On to `Nc1ccc(C(=O)OCC(=O)NC2CCCc3ccccc32)cc1[N+](=O)[O-]` (centres undefined), for which the “activity, negative = inhibition” value is 3.62%.
On the same count and under the same terms, under `O=C(/C=C/c1ccccc1Cl)Nc1ccc(S(=O)(=O)Nc2ncccn2)cc1` stands -3.57%; under `CCO[C@H]1OC(C(=O)NCc2ccccc2)=C[C@@H](c2coc3ccccc3c2=O)[C@@H]1CCCO`, -0.194%; under `CCNC(=S)NNC(=O)c1ccc2ncccc2c1`, -2.18%.
Same read-out and setting: the figure for `COc1cc(C(=S)N2CCOCC2)cc(OC)c1OC(=O)c1cc([N+](=O)[O-])c(C)c([N+](=O)[O-])c1` is -15.4%; for `COc1cccc(C2c3[nH]c4ccccc4c3CCN2Cc2cccc(C)n2)c1` (centres undefined) it is -3.3%; for `Cc1ccc(NC(=O)CSc2nnc(COc3ccccc3C)o2)cc1` it is -7.39%.
`Cc1ccc(C(=O)OC2CCCN(C)C2)cc1` (centres undefined): the “activity, negative = inhibition” value was 7.18%.
Turning to `CN(C)C(=O)CSc1n[nH]c(-c2ccco2)n1`, the “activity, negative = inhibition” value was 5.16%.
On the same count and under the same terms, under `COC(=O)Cc1ccc(NC(=S)NCc2ccco2)cc1` stands 4.15%; under `O=C(NNC(=S)NCc1ccco1)C(c1ccccc1)c1ccccc1`, 1.75%.
Still for that read-out and setting: under `CCCCC/C=C\C[C@H](O)/C=C/C=C/C=C/[C@@H](O)CCCC(=O)O` stands 2%; under `Cc1cc(NC(=O)CSCc2ccccc2C)no1`, -0.887%.
The same measure, in the same setting: the figure for `Cc1ccc(C)c(NC(=O)C2CCCN2C(=O)OC(C)(C)C)c1` (centres undefined) is -11.1%.
Consider `COc1cc(C2C(N3C(=O)c4ccccc4C3=O)C(=O)N2c2ccc(C)c(C)c2)cc(OC)c1OC` (centres undefined), for which the “activity, negative = inhibition” value was 3.1%.
For the molecule `COc1ccccc1OCc1ccc(C(=O)N2CCN(C)CC2)o1`, the “activity, negative = inhibition” value is 0.393%.
Still for that read-out and setting: under `COc1ccc(-c2nc3cc([N+](=O)[O-])ccc3o2)cc1OC` stands 7.32%; under `CC(C)(C)C(=O)CCN1C(=O)C2(OCCO2)c2ccccc21`, 4.96%; under `COC(=O)CNC(=O)c1ccccc1F`, 12.2%.
Same read-out and setting: under `N#CCc1ccc(OC(=O)c2cccnc2)cc1` stands 14%.
In the case of `CCOC(=O)CSc1ccccn1`, the “activity, negative = inhibition” value is -3.83%.
Still for that read-out and setting: under `CCOC(=O)c1c(-c2ccccc2)csc1NC(=S)NC(=O)c1ccccc1` stands -3.67%; under `COc1ccc(OCC(=O)N2CCOCC2)cc1`, 5.41%.
For the molecule `CC(=O)Nc1cccc(C(=O)Nc2nc(C)cs2)c1`, the “activity, negative = inhibition” value was -0.569%.
For the molecule `Cc1ccc(N(C(=O)Cc2cccs2)C(C(=O)NCC2CCCO2)c2ccncc2)cc1` (centres undefined), the “activity, negative = inhibition” value was -12.7%.
Turning to `CN1CCN(C(=O)Cn2c(C(F)(F)F)nc3ccccc32)CC1`, the “activity, negative = inhibition” value was 1.59%.
On the same count and under the same terms, under `CC(=O)Oc1cccc(N2C(=O)C3CC=C(Cl)CC3C2=O)c1` (centres undefined) stands -4.18%.
Same read-out and setting: under `N/C(=N\OC(=O)c1ccc([N+](=O)[O-])cc1)c1ccccn1` stands 13.7%; under `COc1ccc(/C=C/C(=O)Nc2cccnc2)cc1OC`, -11.3%.
The same measure, in the same setting: the figure for `COc1cccc(-n2c(SCC(=O)c3c[nH]c4ccccc34)nc3ccccc3c2=O)c1` is 15.6%.
`CC(C)C(c1nnnn1Cc1ccccc1)N1CCC(C(N)=O)CC1` (centres undefined): the “activity, negative = inhibition” value was 7.52%.
Same read-out and setting: under `Cc1cccc(-n2c(=O)c3c(C)c(C)sc3n(CC(N)=O)c2=O)c1` stands 2.1%; under `O=c1c2ccccc2oc2nc(C3CCCCC3)n(Cc3ccco3)c(=O)c12`, -10.5%; under `CCCNCc1cc(OCC)c(OCC(=O)Nc2ccccc2)cc1Br`, 0.675%.
Still for that read-out and setting: under `CCCc1nc2ccccc2c(C(=O)OCC(=O)c2ccc3c(c2)NC(=O)CO3)c1CC` stands 9.72%; under `O=C(Nc1ccccc1)c1cc2ccccc2[nH]1`, 7.57%; under `CC(C)C(=O)Nc1cccc(NC(=O)c2ccc([N+](=O)[O-])cc2Cl)c1`, -8.63%.
Take `COC(=O)c1cc(NC(=O)c2ccco2)ccc1N1CCOCC1`: the “activity, negative = inhibition” value is -6.16%.
On to `COc1ccc(OCc2n[nH]c(=S)n2N)cc1`, for which the Potency is 4.47 µM (active).
Take `Cc1nnc(SCC(N)=O)n1CC1CCCO1` (centres undefined): the “activity, negative = inhibition” value was 8.21%.
Same read-out and setting: under `COc1ccc(/C(O)=C2/C(=O)C(=O)N(CC3CCCO3)C2c2ccc(OC)c(OC)c2)cc1` (centres undefined) stands 0.686%.
In the case of `N=C1C(c2nc3ccccc3s2)=C(O)CN1NC(=O)c1ccc([N+](=O)[O-])cc1`, the Potency is 1.78 µM (active).
With `COC(=O)c1cc2c(ccn2C)n1C`, the “activity, negative = inhibition” value was 8.88%.
The same measure, in the same setting: the figure for `CN1CCN(NC(=O)c2ccc(S(=O)(=O)N3CCCCCC3)cc2)CC1` is -2.19%; for `COCOc1cc(OC)ccc1C(=O)/C=C/c1ccc([N+](=O)[O-])cc1` it is -8.84%.
For the molecule `CCCSc1nc2c(c(=O)n(C)c(=O)n2C)n1Cc1ccc(C)cc1`, the Potency was 25.1 µM (active).
